Experimental data published in publication PMC7862700, “An all-to-all approach to the identification of sequence-specific readers for epigenetic DNA modifications on cytosine”.

How the values were obtained:
Assay in all cases: DAPPL (digital affinity profiling via proximity ligation, sequencing); 10 mM Tris-HCl pH 7.5, 50 mM NaCl, 1 mM DTT, 4% glycerol, room temperature, 30 min; GST-TFs on glutathione beads, 16-mer random dsDNA library, 0.1% formaldehyde crosslink after washing; high values mean tight binding
Conditions in all cases: protein: recombinant; tags: N-terminal GST; dsDNA, one strand shown
[1] = molecular target: T1, FLI1 (Homo sapiens, UniProt Q01543 1-452)
T1 sequence: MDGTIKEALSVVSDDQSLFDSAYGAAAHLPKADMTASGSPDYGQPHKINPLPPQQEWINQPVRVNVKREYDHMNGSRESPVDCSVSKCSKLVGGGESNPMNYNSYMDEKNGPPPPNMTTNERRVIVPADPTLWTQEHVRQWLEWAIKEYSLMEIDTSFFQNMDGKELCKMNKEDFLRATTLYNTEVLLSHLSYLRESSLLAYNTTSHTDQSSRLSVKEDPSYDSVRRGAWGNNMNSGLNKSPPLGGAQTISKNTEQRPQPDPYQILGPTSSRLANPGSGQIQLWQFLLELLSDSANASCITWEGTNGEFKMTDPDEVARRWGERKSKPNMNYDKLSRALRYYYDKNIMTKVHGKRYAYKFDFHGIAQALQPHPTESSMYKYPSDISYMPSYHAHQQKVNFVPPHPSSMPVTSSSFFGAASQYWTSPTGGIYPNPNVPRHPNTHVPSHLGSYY
Method in brief: (§1)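 Binding signal is given per hexamer as its read frequency for a factor divided by its frequency in the tag-only sample. GST-fused human transcription factors were expressed in yeast, captured on glutathione beads, barcoded with DNA and pooled with that sample, then incubated with 200 nmole of a 16-mer random double-stranded DNA library in Tris/NaCl/DTT/glycerol buffer for 30 min at room temperature. The pools were then washed, crosslinked, proximity-ligated, amplified by PCR and sequenced on an Illumina NextSeq500.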

[2] = molecular target: T2, ELK1 (Homo sapiens, UniProt P19419 1-428)
T2 sequence: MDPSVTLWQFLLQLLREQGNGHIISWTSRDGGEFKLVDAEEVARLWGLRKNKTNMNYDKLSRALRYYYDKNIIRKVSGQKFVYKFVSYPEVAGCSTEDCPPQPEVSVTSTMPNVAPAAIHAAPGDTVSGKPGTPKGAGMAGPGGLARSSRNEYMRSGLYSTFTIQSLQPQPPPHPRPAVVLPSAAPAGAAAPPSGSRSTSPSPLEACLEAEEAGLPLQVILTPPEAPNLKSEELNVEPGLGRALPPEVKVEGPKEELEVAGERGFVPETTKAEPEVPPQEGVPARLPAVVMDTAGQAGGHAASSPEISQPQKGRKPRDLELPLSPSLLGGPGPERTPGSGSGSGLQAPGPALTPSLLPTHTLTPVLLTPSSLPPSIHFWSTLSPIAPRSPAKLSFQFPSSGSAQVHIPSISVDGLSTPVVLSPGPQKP
Method in brief: as §1

[3] = molecular target: T3, GABPA (Homo sapiens, UniProt Q06546 1-454)
T3 sequence: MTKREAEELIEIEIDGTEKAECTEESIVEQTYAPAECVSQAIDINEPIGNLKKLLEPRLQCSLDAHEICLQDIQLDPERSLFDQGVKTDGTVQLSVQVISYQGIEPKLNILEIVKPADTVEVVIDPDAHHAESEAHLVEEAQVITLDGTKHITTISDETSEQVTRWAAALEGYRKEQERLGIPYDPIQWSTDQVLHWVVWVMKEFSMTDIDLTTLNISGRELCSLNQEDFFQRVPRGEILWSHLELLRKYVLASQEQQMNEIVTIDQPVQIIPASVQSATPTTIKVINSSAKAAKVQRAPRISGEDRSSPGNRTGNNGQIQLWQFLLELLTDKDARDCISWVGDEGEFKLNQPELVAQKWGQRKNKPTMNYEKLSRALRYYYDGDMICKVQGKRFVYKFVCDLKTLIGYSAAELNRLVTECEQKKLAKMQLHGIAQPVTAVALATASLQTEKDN
Method in brief: as §1

[4] = molecular target: T4, ERG (Homo sapiens, UniProt P11308 1-479)
T4 sequence: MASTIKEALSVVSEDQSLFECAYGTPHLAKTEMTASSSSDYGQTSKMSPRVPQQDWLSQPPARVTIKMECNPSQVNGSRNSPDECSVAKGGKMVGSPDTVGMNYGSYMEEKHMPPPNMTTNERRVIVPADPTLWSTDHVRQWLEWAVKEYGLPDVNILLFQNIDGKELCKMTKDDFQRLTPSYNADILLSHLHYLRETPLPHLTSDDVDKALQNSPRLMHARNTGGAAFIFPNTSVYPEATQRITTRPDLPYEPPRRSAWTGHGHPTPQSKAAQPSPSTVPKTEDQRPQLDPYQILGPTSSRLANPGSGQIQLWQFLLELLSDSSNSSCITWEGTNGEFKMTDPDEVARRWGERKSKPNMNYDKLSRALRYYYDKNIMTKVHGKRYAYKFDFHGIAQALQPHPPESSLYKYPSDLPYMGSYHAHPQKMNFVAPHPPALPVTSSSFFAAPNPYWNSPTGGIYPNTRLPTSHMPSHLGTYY
Method in brief: as §1

[5] = molecular target: ELF1 (Homo sapiens, UniProt P32519 1-619)
Method in brief: as §1

[6] = molecular target: T5, EHF (Homo sapiens, UniProt Q9NZC4 1-300)
T5 sequence: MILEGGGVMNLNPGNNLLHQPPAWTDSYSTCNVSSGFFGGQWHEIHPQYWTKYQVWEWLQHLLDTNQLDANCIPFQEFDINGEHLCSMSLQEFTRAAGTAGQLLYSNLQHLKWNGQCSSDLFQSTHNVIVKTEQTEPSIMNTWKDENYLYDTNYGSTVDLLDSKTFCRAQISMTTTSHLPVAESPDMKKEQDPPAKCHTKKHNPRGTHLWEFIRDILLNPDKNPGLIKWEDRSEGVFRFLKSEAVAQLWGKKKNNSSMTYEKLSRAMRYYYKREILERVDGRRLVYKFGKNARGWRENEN
Method in brief: as §1

[7] = molecular target: SPI1 (Homo sapiens, UniProt P17947 1-270)
Method in brief: as §1

[8] = molecular target: SPIB (Homo sapiens, UniProt Q01892 1-262)
Method in brief: as §1

[9] = molecular target: T6, ELK3 (Homo sapiens, UniProt P41970 1-407)
T6 sequence: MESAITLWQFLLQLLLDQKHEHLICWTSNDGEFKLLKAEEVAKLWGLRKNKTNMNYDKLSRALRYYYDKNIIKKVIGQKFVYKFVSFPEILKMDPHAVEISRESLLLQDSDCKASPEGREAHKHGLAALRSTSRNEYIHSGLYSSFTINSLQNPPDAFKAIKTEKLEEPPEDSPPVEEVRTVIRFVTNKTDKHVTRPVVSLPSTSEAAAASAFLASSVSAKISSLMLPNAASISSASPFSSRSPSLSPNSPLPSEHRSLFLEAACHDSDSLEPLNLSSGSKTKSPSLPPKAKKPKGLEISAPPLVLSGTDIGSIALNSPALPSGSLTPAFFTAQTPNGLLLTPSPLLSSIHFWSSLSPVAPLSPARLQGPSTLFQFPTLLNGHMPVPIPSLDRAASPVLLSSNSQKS
Method in brief: as §1

[10] = molecular target: T7, FEV (Homo sapiens, UniProt Q99581 1-238)
T7 sequence: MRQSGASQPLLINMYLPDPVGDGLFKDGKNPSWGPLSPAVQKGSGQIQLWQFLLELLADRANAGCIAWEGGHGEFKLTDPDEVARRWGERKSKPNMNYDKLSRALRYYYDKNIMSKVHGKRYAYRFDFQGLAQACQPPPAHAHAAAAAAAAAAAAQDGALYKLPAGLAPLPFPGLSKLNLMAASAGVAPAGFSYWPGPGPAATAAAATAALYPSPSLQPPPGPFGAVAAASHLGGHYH
Method in brief: as §1

[11] = molecular target: ETV5 (Homo sapiens, UniProt P41161 1-510)
Method in brief: as §1

[12] = molecular target: T8, SPIC (Homo sapiens, UniProt Q8N5J4 1-248)
T8 sequence: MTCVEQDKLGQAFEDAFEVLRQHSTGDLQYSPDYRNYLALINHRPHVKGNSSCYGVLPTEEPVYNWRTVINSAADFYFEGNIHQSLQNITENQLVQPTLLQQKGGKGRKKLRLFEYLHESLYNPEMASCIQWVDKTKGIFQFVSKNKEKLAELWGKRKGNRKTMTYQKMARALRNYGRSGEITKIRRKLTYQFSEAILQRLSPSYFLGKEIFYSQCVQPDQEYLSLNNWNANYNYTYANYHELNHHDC
Method in brief: as §1

[13] = molecular target: ELF4 (Homo sapiens, UniProt Q99607 1-663)
Method in brief: as §1

[14] = molecular target: T9, ELK4 (Homo sapiens, UniProt P28324-2 1-405)
T9 sequence: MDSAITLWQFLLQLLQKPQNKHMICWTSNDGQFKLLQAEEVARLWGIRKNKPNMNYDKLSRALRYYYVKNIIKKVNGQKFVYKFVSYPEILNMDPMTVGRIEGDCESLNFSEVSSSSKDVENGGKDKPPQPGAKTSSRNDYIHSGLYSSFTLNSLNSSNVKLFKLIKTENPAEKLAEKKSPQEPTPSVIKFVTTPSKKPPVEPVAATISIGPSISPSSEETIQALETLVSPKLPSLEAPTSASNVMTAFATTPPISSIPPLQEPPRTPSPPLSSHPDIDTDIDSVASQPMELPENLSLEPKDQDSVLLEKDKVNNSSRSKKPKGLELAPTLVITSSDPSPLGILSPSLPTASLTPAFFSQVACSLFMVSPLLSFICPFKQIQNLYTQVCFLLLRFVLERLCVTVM
Method in brief: as §1

[15] = molecular target: T10, ETV2 (Homo sapiens, UniProt O00321 1-342)
T10 sequence: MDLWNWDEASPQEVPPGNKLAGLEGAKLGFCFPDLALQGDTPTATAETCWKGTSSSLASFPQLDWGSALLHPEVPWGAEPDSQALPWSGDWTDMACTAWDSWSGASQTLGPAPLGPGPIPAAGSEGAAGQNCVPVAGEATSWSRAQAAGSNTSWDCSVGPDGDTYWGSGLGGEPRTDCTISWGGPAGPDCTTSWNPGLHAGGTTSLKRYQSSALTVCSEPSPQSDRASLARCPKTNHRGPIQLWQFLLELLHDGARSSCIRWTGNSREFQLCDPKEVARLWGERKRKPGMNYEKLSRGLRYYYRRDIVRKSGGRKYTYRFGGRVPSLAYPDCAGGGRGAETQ
Method in brief: as §1

[16] = molecular target: T11, ELF3 (Homo sapiens, UniProt P78545 1-371)
T11 sequence: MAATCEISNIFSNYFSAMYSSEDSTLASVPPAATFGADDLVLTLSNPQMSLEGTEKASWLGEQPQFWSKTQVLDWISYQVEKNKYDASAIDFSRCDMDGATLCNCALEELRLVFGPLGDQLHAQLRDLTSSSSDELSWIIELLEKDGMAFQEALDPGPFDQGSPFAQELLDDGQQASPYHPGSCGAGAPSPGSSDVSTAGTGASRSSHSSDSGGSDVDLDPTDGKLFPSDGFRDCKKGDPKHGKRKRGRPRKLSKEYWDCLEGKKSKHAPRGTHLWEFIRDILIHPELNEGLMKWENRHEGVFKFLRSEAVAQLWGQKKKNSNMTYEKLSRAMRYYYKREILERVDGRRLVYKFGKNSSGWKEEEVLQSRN
Method in brief: as §1

[17] = molecular target: ETV1 (Homo sapiens, UniProt P50549 1-477)
Method in brief: as §1

ELF1, sequence (P32519 whole entry): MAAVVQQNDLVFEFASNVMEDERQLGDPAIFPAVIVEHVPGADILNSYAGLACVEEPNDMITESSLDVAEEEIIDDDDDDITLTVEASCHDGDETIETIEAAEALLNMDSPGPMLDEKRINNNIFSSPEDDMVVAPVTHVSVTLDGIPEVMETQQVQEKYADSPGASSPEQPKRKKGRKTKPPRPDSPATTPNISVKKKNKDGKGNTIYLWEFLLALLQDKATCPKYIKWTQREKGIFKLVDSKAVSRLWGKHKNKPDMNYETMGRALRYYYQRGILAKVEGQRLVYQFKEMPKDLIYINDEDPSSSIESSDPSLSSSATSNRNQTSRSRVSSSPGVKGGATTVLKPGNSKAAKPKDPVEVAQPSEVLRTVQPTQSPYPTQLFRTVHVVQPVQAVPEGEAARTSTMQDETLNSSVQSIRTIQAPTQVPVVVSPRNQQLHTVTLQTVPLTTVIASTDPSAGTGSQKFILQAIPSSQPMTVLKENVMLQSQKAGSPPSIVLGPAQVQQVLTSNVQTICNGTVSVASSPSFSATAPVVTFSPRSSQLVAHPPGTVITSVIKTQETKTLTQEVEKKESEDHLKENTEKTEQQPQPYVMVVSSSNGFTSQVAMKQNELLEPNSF
ETV1, sequence (P50549 whole entry): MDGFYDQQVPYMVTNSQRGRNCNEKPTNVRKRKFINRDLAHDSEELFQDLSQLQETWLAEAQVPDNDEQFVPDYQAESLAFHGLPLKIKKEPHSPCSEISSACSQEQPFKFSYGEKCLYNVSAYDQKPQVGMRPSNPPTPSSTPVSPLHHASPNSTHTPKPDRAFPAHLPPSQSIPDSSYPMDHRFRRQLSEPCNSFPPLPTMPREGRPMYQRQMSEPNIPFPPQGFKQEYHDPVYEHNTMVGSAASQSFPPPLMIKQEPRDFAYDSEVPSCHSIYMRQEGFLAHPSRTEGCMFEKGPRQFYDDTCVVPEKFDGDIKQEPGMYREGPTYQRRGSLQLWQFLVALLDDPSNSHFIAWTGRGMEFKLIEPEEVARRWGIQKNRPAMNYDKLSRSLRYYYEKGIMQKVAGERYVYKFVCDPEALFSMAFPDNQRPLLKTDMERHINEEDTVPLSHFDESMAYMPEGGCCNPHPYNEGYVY
SPIB, sequence (Q01892 whole entry): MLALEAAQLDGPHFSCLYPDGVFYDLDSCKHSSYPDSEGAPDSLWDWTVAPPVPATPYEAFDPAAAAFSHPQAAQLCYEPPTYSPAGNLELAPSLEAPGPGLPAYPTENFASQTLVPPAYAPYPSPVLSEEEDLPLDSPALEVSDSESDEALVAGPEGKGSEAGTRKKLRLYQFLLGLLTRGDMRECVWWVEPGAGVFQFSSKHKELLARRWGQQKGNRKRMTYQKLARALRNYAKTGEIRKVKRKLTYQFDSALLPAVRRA
ETV5, sequence (P41161 whole entry): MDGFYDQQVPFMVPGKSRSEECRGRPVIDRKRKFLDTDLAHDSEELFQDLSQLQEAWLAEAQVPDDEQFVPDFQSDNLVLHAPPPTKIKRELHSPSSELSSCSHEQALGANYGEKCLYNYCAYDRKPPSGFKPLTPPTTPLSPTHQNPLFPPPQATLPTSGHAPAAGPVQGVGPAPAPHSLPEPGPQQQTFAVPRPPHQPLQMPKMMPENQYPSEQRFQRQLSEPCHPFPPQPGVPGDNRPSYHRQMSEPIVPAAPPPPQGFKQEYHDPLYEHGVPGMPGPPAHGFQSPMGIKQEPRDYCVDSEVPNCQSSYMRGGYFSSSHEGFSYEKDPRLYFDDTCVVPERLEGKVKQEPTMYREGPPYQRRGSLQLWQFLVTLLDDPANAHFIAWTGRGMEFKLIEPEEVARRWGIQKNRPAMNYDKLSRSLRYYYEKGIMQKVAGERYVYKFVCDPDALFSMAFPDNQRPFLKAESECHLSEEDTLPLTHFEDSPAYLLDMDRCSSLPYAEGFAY
ELF4, sequence (Q99607 whole entry): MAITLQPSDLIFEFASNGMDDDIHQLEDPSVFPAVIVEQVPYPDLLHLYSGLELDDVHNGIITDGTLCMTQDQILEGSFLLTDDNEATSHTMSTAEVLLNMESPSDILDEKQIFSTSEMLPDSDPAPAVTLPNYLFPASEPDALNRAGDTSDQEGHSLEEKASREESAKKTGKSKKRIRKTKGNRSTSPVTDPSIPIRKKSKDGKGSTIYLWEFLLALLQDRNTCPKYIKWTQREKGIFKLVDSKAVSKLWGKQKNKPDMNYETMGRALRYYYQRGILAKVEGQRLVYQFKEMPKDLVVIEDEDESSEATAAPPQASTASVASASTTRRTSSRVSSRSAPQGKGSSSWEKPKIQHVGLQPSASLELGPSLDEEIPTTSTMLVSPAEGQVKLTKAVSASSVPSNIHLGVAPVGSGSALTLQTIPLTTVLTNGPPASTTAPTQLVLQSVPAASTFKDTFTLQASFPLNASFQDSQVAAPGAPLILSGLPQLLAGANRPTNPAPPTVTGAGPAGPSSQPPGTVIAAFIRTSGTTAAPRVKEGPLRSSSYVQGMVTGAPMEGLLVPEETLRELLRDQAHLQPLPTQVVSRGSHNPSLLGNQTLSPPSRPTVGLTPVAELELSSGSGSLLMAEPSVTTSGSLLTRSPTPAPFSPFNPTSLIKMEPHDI

Row | Sequence | binding signal [1] | binding signal [2] | binding signal [3] | binding signal [4] | binding signal [5] | binding signal [6] | binding signal [7] | binding signal [8] | binding signal [9] | binding signal [10] | binding signal [11] | binding signal [12] | binding signal [13] | binding signal [14] | binding signal [15] | binding signal [16] | binding signal [17]
1 | GCGCCT | 1.09 fold enrichment (6-mer frequency, TF over GST control) | 1.19 fold enrichment (6-mer frequency, TF over GST control) | 1.11 fold enrichment (6-mer frequency, TF over GST control) | 1.04 fold enrichment (6-mer frequency, TF over GST control) | 1.1 fold enrichment (6-mer frequency, TF over GST control) | 1.05 fold enrichment (6-mer frequency, TF over GST control) | 1.12 fold enrichment (6-mer frequency, TF over GST control) | 1.16 fold enrichment (6-mer frequency, TF over GST control) | 1.05 fold enrichment (6-mer frequency, TF over GST control) | 1.13 fold enrichment (6-mer frequency, TF over GST control) | 1.07 fold enrichment (6-mer frequency, TF over GST control) | 1 fold enrichment (6-mer frequency, TF over GST control) | 1.07 fold enrichment (6-mer frequency, TF over GST control) | 1.28 fold enrichment (6-mer frequency, TF over GST control) | 1.13 fold enrichment (6-mer frequency, TF over GST control) | 1.11 fold enrichment (6-mer frequency, TF over GST control) | 1.17 fold enrichment (6-mer frequency, TF over GST control)
2 | CATGCC | 1.18 fold enrichment (6-mer frequency, TF over GST control) | 1.17 fold enrichment (6-mer frequency, TF over GST control) | 1.09 fold enrichment (6-mer frequency, TF over GST control) | 1.1 fold enrichment (6-mer frequency, TF over GST control) | 1.16 fold enrichment (6-mer frequency, TF over GST control) | 1.16 fold enrichment (6-mer frequency, TF over GST control) | 1.09 fold enrichment (6-mer frequency, TF over GST control) | 1.11 fold enrichment (6-mer frequency, TF over GST control) | 1.06 fold enrichment (6-mer frequency, TF over GST control) | 1.13 fold enrichment (6-mer frequency, TF over GST control) | 1.13 fold enrichment (6-mer frequency, TF over GST control) | 1.16 fold enrichment (6-mer frequency, TF over GST control) | 1.16 fold enrichment (6-mer frequency, TF over GST control) | 1.17 fold enrichment (6-mer frequency, TF over GST control) | 1.08 fold enrichment (6-mer frequency, TF over GST control) | 1.13 fold enrichment (6-mer frequency, TF over GST control) | 1.12 fold enrichment (6-mer frequency, TF over GST control)
